Results published in PubChem BioAssay AID1214 (Sanford-Burnham Center for Chemical Genomics, 2008).
The whole screen tested about 190,000 compounds, of which about 10 (0.005%) were called active.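 The calls were made as follows: active = activation factor of 2 or more at 20 µM, relative to plate controls; inactive = the rest.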 Not all results are given here.

The compounds below were run against Mannose-6-phosphate isomerase (Homo sapiens) (UniProt P34949) (assay: MPI enzyme activity enhancement – biochemical, fluorescence intensity, near-Km mannose 6-phosphate, primary screen (AID 1214)). Details: purified human PMI, coupled resazurin fluorescence, 20 min; at 20 µM; stronger effect = higher value; 1 = vehicle control, 0 substrate-free wells.
Sequence of Mannose-6-phosphate isomerase (Homo sapiens) (P34949 whole entry, looked up): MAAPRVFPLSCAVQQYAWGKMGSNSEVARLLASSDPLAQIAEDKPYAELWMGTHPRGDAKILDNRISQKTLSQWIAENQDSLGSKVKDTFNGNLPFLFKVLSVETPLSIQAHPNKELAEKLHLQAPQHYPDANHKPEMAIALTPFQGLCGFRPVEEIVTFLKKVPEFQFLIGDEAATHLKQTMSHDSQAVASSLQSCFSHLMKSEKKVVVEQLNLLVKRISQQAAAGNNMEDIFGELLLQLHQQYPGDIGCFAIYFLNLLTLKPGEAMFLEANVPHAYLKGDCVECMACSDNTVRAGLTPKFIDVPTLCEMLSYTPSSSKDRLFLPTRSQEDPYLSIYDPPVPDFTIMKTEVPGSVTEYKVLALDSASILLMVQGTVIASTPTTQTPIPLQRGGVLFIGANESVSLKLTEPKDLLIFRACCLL

Activation factor, inactive:
COC(=O)c1cc(NC(=O)CN2CCN(C(C)=O)CC2)cc(C(=O)OC)c1 0.9
C/C(N)=C(/C#N)C(=O)COC(=O)CNS(=O)(=O)c1ccc(C)cc1 1
CCNC(=O)CC1C(=O)N(c2ccc(F)cc2)C(=O)N1CCc1sccc1C (stereo not given) 1.1
CCOc1ccc(C(C)=O)cc1CSc1nnc(-c2ccncc2)n1CCOC 1.1
CCOCCCNCc1ccc(OCc2ccc(F)cc2)c(OC)c1 0.9
CCCCc1nnc(NC(=O)CSc2nc(N)cc(=O)[nH]2)s1 0.8
O=C(NCCN1C(=O)S/C(=C\c2cccnc2)C1=O)c1cccc(OC(F)F)c1 0.9
O=C1/C(=C\c2cccnc2)CN(Cc2ccccc2)C/C1=C\c1cccnc1 0.9
Cc1nnc(SC(C(=O)Nc2cc(Cl)cc(Cl)c2)c2ccccc2)[nH]c1=O (stereo not given) 1
CC(C)CC(=O)NC(=S)NNC(=O)c1cccc([N+](=O)[O-])c1 0.9
CC1CCCCN1C(=S)NCc1ccccc1 (stereo not given) 0.9
CN(C)S(=O)(=O)c1ccc(NC(=O)N2CCOCC2)cc1 1
Cc1cc(C(=O)COC(=O)CNC(=O)c2ccc(F)cc2)c(C)n1Cc1ccco1 0.9
Cc1ccc2nc(-c3cccnc3)c(NC3CCCC3)n2c1 0.9
CC(C)[C@H](NC(=O)c1ccc(F)cc1)C(=O)OCC(=O)NC(=O)c1cccn1C 0.9
CCOC(=O)C1=C(C)OC(N)=C(C#N)C1c1cncc(-c2ccc(F)cc2)c1 (stereo not given) 1.1
CCC(C)NC(=O)c1nn(C)c(=O)c2ccccc12 (stereo not given) 1.1
O=C(CN1C(=O)CC(c2ccccc2)S(=O)(=O)c2ccccc21)NC1CCCC1 (stereo not given) 1.1
N#Cc1ccc(CSc2nnc3ccccn23)cc1 1
Cc1ccnc(SCC(N)=O)n1 1.1
CCC(C)(C)C1CCC(=NNC(=O)c2ccc(Br)o2)CC1 (stereo not given) 1
CCOC(=O)/C(=N\Nc1ccccc1[N+](=O)[O-])c1csc(Nc2ccccc2)n1 0.9
COC(=O)C(C)N=Cc1ccccc1 (stereo not given) 0.9
Cc1onc(C(=O)NN)c1C(=O)N1CCN(C(c2ccccc2)c2ccccc2)CC1 0.9
CCOCCCNC(=O)C(NC(=O)Cc1c[nH]c2ccccc12)c1ccc(OC)cc1 (stereo not given) 0.9
CC/C(O)=C1\C(=O)CC(C)(C)CC1=NCCc1nc2ccccc2[nH]1 1.1
N#Cc1ccccc1NC(=O)c1cccc(COc2ccc(Cl)cc2Cl)c1 0.9
CCCCc1ccc(NC(=S)NCCCN2CCOCC2)cc1 1
COc1cc(CNCCN(C)C)ccc1OCc1c(F)cccc1Cl 1
O=C(CCNC(=O)Cn1ccc2ccccc2c1=O)NCCC1=CCCCC1 1
Cn1c(=O)c2cc(S(=O)(=O)NCCC(=O)Nc3ccc(F)cc3F)ccc2n(C)c1=O 1
Cc1cccc(C)c1NC(=O)C1(N(C(=O)c2ccccn2)c2ccc(O)cc2)CCCCC1 0.9
Cc1ccc(CN2CCN(Cc3ccccc3-c3ccco3)CC2CCO)o1 (stereo not given) 0.9
CCOCCCNC(=O)C(NC(=O)c1ccccc1O)c1ccccc1 (stereo not given) 1.1
O=C(Cc1ccccc1)NNC1CC(=O)N(c2ccc(Br)cc2)C1=O (stereo not given) 0.9
Cc1ccc(-c2ccc(/C=C(\C#N)C(N)=S)o2)c([N+](=O)[O-])c1 1
Cn1cc(C(=O)NCc2ccccc2F)cn1 1
OC1CSc2nc3ccccc3n2C1 (stereo not given) 0.9
CCN(C(=O)COC(=O)c1cc(NS(=O)(=O)c2ccc(Cl)c([N+](=O)[O-])c2)ccc1O)C1CCCCC1 0.8
COCCCNC(=O)C1CCC(CNS(=O)(=O)c2ccc(OC)cc2)CC1 (stereo not given) 1
COc1ccc(N2CCN(C(C)=C3C(=O)c4ccccc4C3=O)CC2)cc1 0.9
COc1ccc(OC)c(-n2c(=S)[nH]c3cc(C(=O)N4CCCCC4)ccc3c2=O)c1 1
Cn1c(CNC(=O)c2ccccc2F)nnc1SCc1ccc(F)cc1 1.2
COc1ccc2c(c1)c(=O)c(C(=O)c1ccc(Cl)cc1)cn2CC(=O)Nc1ccc(F)cc1 1
CC(C)NC(=S)Nc1cccc2cnccc12 1
O=C(N/N=C/c1ccc(Cl)cc1)c1nc2ccc([N+](=O)[O-])cc2c(=O)[nH]1 1
CCCNC(=O)OC[C@H]1O[C@H](CCO/N=C/[C@@H](NS(=O)(=O)c2ccc(C)cc2)[C@H](C)/C=C/CC(=O)OC)C=C[C@@H]1Oc1ccc(OC)cc1 0.9
O=C(Nc1nnc(SCc2ccccc2Cl)s1)c1cccc([N+](=O)[O-])c1 0.9
CSc1ccc(CNCCN2CCOCC2)cc1 1.1
CC(C)(C)NC(=O)NC(=O)COC(=O)Cc1c(F)cccc1Cl 1.2
CCCCCC1CCC(c2nnc(SCC(C)=O)o2)CC1 (stereo not given) 1
Cc1ccccc1OCCC(=O)OCC(=O)NC(C)c1ccccc1 (stereo not given) 1
O=C(CSc1cccc[n+]1[O-])c1ccc(-c2ccccc2)cc1 1.2
Cc1cc([N+](=O)[O-])nn1CC(=O)Nc1ccc(Cc2ccncc2)cc1 1
COCCNC(=O)C(OC(=O)c1cccs1)c1ccc(F)cc1 (stereo not given) 1
Cc1ccc(S(=O)(=O)N2CCN(CC(=O)N/N=C/c3ccc(Br)s3)CC2)cc1 0.9
CN(CC(=O)NCCc1ccccn1)S(=O)(=O)c1ccc(Cl)cc1 0.9
CC1=C(C(=O)Nc2cc(C)ccn2)C(c2cnn(C)c2)C2=C(CC(c3ccccc3)CC2=O)N1 (stereo not given) 1
O=C(Nc1ccc(CSc2ccccc2)cc1)c1ccc(CN2CCOCC2)cc1 1.1
COc1ccc(Cl)cc1NC(=O)C(C)N1CCc2ccccc21 (stereo not given) 1.1
Cc1ccn(CC(=O)N2N=C(C(F)F)CC2(O)C(F)F)n1 (stereo not given) 1.1
N#Cc1c(C(F)(F)F)cc(-c2ccc(Cl)cc2)nc1SCC(=O)O 1
CCOC(=O)C1CCN(S(=O)(=O)c2cc(F)ccc2OC)CC1 1
COCCNc1nc2nonc2nc1N(C)Cc1ccc(C)cc1 0.9
Cc1ccc(NC(=O)CC(=O)Nc2ccc(C)cc2)cc1 1
CCOC(=O)C1=C(N)N(c2ccc(C)cc2)C2=C(C(=O)CCC2)C1c1cccs1 (stereo not given) 1
CN(C)/C=C(/C(=O)c1ccccc1Cl)S(C)(=O)=O 1
COC(=O)c1nc(NC(=O)c2ccc(C(C)(C)C)cc2)n[nH]1 1.1
CC(C)Oc1ccc(/C=C(\NC(=O)/C=C/c2ccco2)C(=O)NCCc2nc3ccccc3[nH]2)cc1 0.9
O=C(c1ccccc1)c1ccc(OCC(O)CN2CCCC2)cc1 (stereo not given) 1
COc1cc(S(=O)(=O)N2CCOCC2)ccc1NC(=O)COc1ccc(N(C)S(=O)(=O)c2ccc(C)cc2)cc1 1
Cc1cc(C#N)c(SCC(N)=O)nc1-c1ccc(F)cc1 1.1
CC1=NNC(=O)C1CCC(=O)N/N=C\c1cccc(Cl)c1 (stereo not given) 1
CCOC(=O)c1sc2nc(C)nc(SCC(N)=O)c2c1C 1.1
COC(=O)c1cc(NC(=O)c2nn(C)c(=O)c3ccccc23)cc(C(=O)OC)c1 1
CCC(C(=O)Nc1ccc(C(C)C)cc1)c1ccccc1 (stereo not given) 1
CC(C)(C)c1ccc(/C=C/C(=O)Nc2ncccn2)cc1 1
COC(=O)c1ccc(NC(=O)CSc2nncc3ccc(OC)c(OC)c23)cc1 1
COc1ccc(OCC(O)CNC(=O)Nc2ccc(Cl)cc2)cc1 (stereo not given) 0.9
Cc1ccc(CN2CCN(/N=C/c3cccnc3)CC2)c(C)c1 1.1
CCC(C)(C)NC(=O)CN(Cc1cccs1)C(=O)CNS(=O)(=O)c1ccc(F)cc1 1.1
COc1cccc(CC2(CO)CCCN(CC3=Cc4cc(OC)ccc4OC3)C2)c1 (stereo not given) 0.9
CC1CCN(c2ccc(C(=O)NCc3ccc4c(c3)OCO4)cc2[N+](=O)[O-])CC1 0.8
Cc1cccc(C2=N/C(=C/c3cccs3)C(=O)O2)c1 1
CCc1cc(C(=O)OC)c(NC(=O)CC2Sc3ccc(C(F)(F)F)cc3NC2=O)s1 (stereo not given) 0.9
Cc1ccc(C(=O)N/C(=C/c2ccc(-c3cccc([N+](=O)[O-])c3)o2)C(=O)NCCCN(C)C)cc1 1
COC(=O)NNC(=O)C1CCC(C)CC1 (stereo not given) 1.1
COC(=O)C(NS(=O)(=O)c1ccc(F)cc1)c1ccccc1 (stereo not given) 1
COc1ccc(Cl)cc1NC(=O)Cn1nc(-c2ccc(C)cc2)n(C)c1=S 1.1
CCc1ccc(N(CC(=O)Nc2sc3c(c2C(=O)OC)CCCC3)S(C)(=O)=O)cc1 0.8
CN(CCOc1ccc(Br)cc1)CC(=O)Nc1cccc(S(=O)(=O)NC2=NCCC2)c1 0.9
OCCC1CN(Cc2ccc3nsnc3c2)CCN1C1CCCCC1 (stereo not given) 0.9
O=C(CSc1nnc2ccc(-c3ccncc3)nn12)N1CCCCC1 1
COc1cccc(C(=O)NCCSc2ccc(Br)cc2)c1 1.1
N#CCOc1ccc(C2=NO[C@@H]3[C@@H]4C[C@@H]([C@H]5C(=O)N(c6ccc7c(c6)OCO7)C(=O)[C@@H]45)[C@H]23)cc1 0.9
Cn1cc(/C=C/C(=O)N2CCCC(C(=O)c3ccc(C(F)(F)F)cc3)C2)cn1 (stereo not given) 1
COc1ccc(CCCc2nnc(SCc3nc4ccccc4c(=O)[nH]3)n2C)cc1 1
CN(C)c1ccc(/C=N/NC(=O)C(O)c2ccc(Br)cc2)cc1 (stereo not given) 1
Nc1nc(NC(=O)/C=C/c2ccccc2)nn1-c1ccccc1 1
COc1ccc(OC)c(C(=O)c2ccc(C(=O)N3CCN(Cc4csc(C)n4)CC3)cc2)c1 1
O=C(Cc1ccccc1)NCC1OCCc2ccccc21 (stereo not given) 0.9
O=Cc1ccc(OCc2cn3ccccc3n2)cc1 1.1
CCCCC1S/C(=N/N=C/c2cccs2)NC1=O (stereo not given) 1.3
Cc1cc2oc(C(=O)Nc3c(C)n(C)n(-c4ccccc4)c3=O)c(C)c2cc1Cl 1.1
CN1CCC(=NNC(=O)c2ccc(N(Cc3ccc(Cl)cc3)S(C)(=O)=O)cc2)CC1 0.8
